Measured values as given in PubChem BioAssay AID652048 (National Center for Advancing Translational Sciences (NCATS), 2013).
Where “and” joins values, the source holds several entries; their conditions need not be identical. Equal values may be shown once. Among all 410,000 compounds or so, about 2,400 (0.59%) were called active. The full list was thinned out, with actives kept by preference. Values without a mark were called inactive. No stated cut-off is given here; in the data, active means max activation above about 30%; inactive means the rest.

Target: D(3) dopamine receptor (Homo sapiens) (UniProt P35462)
Test: qHTS of D3 Dopamine Receptor Agonist: qHTS; further: 0% is about no effect
Conditions: D3R DiscoveRx beta-arrestin cells, luminescence, 90 min; stronger effect = higher value
Outline: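 Cells at 1500/well, incubated overnight, then treated with pinned compounds (dopamine as control) for 90 min at 37 degrees C. DiscoveRx reagent added for 30 - 60 minutes at room temperature; luminescence read.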

Sequence of D(3) dopamine receptor (Homo sapiens) (P35462 whole entry, looked up): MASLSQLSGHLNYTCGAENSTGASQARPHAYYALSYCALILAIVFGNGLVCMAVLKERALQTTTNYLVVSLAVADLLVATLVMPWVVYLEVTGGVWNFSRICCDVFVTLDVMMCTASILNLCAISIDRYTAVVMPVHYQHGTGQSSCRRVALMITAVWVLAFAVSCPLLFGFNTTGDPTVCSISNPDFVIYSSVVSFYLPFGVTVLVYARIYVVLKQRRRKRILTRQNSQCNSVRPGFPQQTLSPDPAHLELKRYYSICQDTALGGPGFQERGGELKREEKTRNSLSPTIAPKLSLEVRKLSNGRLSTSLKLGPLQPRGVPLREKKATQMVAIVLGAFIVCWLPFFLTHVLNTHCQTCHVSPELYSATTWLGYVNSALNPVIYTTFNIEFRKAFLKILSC

Question: How did the max activation turn out when `Cc1c(C)n(Cc2ccc(Cl)cc2)c2ccc(C(=O)N3CCN(c4ccccc4F)CC3)cc12` was run?
Answer: -3.88%

Question: With `CCOC(=O)c1cc(-c2ccccc2C)n(Cc2cc(C)no2)n1` as the compound, how does the max activation read?
Answer: 59.5% (active)

Question: Which max activation does the source give for `O=C(c1ccco1)n1nc(-c2ccc(Cl)cc2)nc1NCc1ccccc1` here?
Answer: -9.35%

Question: How did the max activation turn out when `COc1cc(/C=C2\Oc3ccc(C#Cc4ccc(O)cc4)cc3C2=O)cc(OC)c1` was run?
Answer: 15.9%

Question: With `COc1ccc(NC(C)=O)cc1NC(=O)CN1CCN(C2c3ccccc3-c3ccccc32)CC1` as the compound, how does the max activation read?
Answer: 46.6% (active)

Question: With `O=C(CCc1cn(Cc2ccc(F)cc2)c2ccccc12)NC1CCCCC1` as the compound, how does the max activation read?
Answer: -6.69%

Question: How did the max activation turn out when `Cc1cc(C)cc(NC(=O)c2cnc3sc(N4CCCC4)nn3c2=O)c1` was run?
Answer: 19.3%

Question: For `COC(=O)c1c(-c2ccsc2)oc2ccc(-c3cc(OC)c(OC)c(OC)c3)cc12`, which max activation is on record?
Answer: 45.2% (active)

Question: With `Cc1nn2c(=O)cc(COC(=O)CNC(=O)c3ccc(F)cc3)nc2s1` as the compound, how does the max activation read?
Answer: -2.47%

Question: How did the max activation turn out when `Cn1c(=O)sc2cc(NS(=O)(=O)c3ccc(C(C)(C)C)cc3)ccc21` was run?
Answer: -11%

Question: Which max activation does the source give for `COc1ccc(-c2nc3c(s2)CCc2onc(-c4ccc(OC)cc4)c2-3)cc1` here?
Answer: 5.32%

Question: For `COc1ccc(-c2nc3c(s2)CCc2onc(-c4ccc(Br)cc4)c2-3)cc1`, which max activation is on record?
Answer: 31.5% (active)

Question: How did the max activation turn out when `Cc1ccc(OCC(=O)Nc2ccc(OCc3cc(=O)n4c(C)csc4n3)cc2)cc1C` was run?
Answer: 4.15%

Question: How did the max activation turn out when `CCc1nc2c(cnn2-c2ccc(C)cc2)c(=O)n1-c1ccc(C)cc1` was run?
Answer: 0.0293%

Question: `N#CCSc1nc2ccc(N3CCOCC3)cc2c(=O)n1CCc1ccccc1` was tested. Which max activation did it give?
Answer: 3.32%

Question: For `CC(=O)Nc1ccc(C(=O)CSc2nnc(Cc3ccccc3)o2)cc1`, which max activation is on record?
Answer: 46.1% (active)

Question: With `COc1cccc(C(=O)N(Cc2cccc(Cl)c2)Cc2ccco2)c1` as the compound, how does the max activation read?
Answer: -11.4%

Question: For `Cc1ccccc1-n1c(SCC(=O)Nc2cccc3ccccc23)nc(O)cc1=O`, which max activation is on record?
Answer: 0.0019%

Question: `CC1=C(/C=C/C(C)=C/C=C/C(C)=C/C=C/C=C(C)/C=C/C=C(C)/C=C/C2=C(C)CCCC2(C)C)C(C)(C)CCC1` was tested. Which max activation did it give?
Answer: -12.4%

Question: Which max activation does the source give for `COc1ccccc1CNS(=O)(=O)c1ccc2c(c1)NC(=O)CS2` here?
Answer: 5.98%

Question: `O=C(Cn1nnc(-c2ccccc2)n1)N/N=C/c1ccc(-c2ccc(Cl)cc2)o1` was tested. Which max activation did it give?
Answer: 34.9% (active)

Question: How did the max activation turn out when `CCOc1ccccc1CNC(=O)c1ccc(-n2c(C)cc3c2CCC(C)C3)cc1` (centres undefined) was run?
Answer: -10.9%

Question: Which max activation does the source give for `Cc1ccc(Nc2ccc3cc(S(=O)(=O)N4CCCCC4)ccc3n2)cc1F` here?
Answer: 3.49%

Question: For `COCCCNC(=O)CSc1nc2ccc(N3CCOCC3)cc2c(=O)n1CCc1ccccc1`, which max activation is on record?
Answer: -3.98%

Question: Which max activation does the source give for `COc1ccc(OC)c(-c2csc(-c3c(N)c(C(=O)c4ccccc4)n4ccccc34)n2)c1` here?
Answer: -12%

Question: `CCCCC(NS(=O)(=O)c1ccc(C)cc1)C(=O)Oc1ccc2c3c(c(=O)oc2c1)CCC3` (centres undefined) was tested. Which max activation did it give?
Answer: 51.9% (active)

Question: With `CCOC(=O)N1CCN(Cc2nc3cc(NC(=O)CC)ccc3n2CC)CC1` as the compound, how does the max activation read?
Answer: -5.31%

Question: With `CCc1ccccc1N1C(=O)CN(S(=O)(=O)CC)CC1(C)C(=O)NC1CCCCC1` (centres undefined) as the compound, how does the max activation read?
Answer: -18.4%

Question: Which max activation does the source give for `COc1cc(Nc2nc(-c3ccc(OC)c(OC)c3)nc3ccccc23)cc(OC)c1` here?
Answer: -6.69%

Question: How did the max activation turn out when `Cc1ccc(C(=O)Nc2ccc(OCc3cc(=O)n4c5c(sc4n3)CCCC5)cc2)cc1` was run?
Answer: -4.47%

Question: How did the max activation turn out when `CCCn1nc(C(=O)OCc2nc(N)nc(Nc3ccccc3C)n2)c2ccccc2c1=O` was run?
Answer: 31.8% (active)

Question: `CCc1ccc(-n2nnc(-c3nc(-c4ccccc4)no3)c2C)cc1` was tested. Which max activation did it give?
Answer: 6.45%

Question: With `Cc1ccc(NC(=O)CSc2nc3c([nH]c4ccccc43)c(=O)n2-c2ccccc2)cc1Cl` as the compound, how does the max activation read?
Answer: -9.55%

Question: For `COC(=O)c1ccc(NC(=O)c2ccccc2NS(=O)(=O)c2ccccc2)cc1`, which max activation is on record?
Answer: 34.2% (active)

Question: With `COc1ccc(OC)c(-c2c(=O)n(OCc3ccccc3Br)c3ccccc3[n+]2[O-])c1` as the compound, how does the max activation read?
Answer: -6.63%

Question: How did the max activation turn out when `CCCCCCCCCCCCCCCCO` was run?
Answer: 11.6%

Question: `COc1cc(Cl)c(NC(=O)C(NS(=O)(=O)c2cccs2)C(C)C)c(OC)c1` (centres undefined) was tested. Which max activation did it give?
Answer: 6.54%

Question: `COC(=O)C1(S(=O)(=O)C2(C(=O)OC)CCCC2)CCCC1` was tested. Which max activation did it give?
Answer: 31% (active)

Question: How did the max activation turn out when `CCCn1c2ccccc2c2cnn(CC(=O)N3CCCC(C(=O)OCC)C3)c(=O)c21` (centres undefined) was run?
Answer: 6.55%

Question: For `CC1(C)OC[C@@H](COC(=O)CCc2ccc(OC[C@@H](O)CNCCNC(=O)N3CCOCC3)cc2)O1`, which max activation is on record?
Answer: -23.2% and -20.2%

Question: For `CSc1ccc(/C=N\NC(=O)COc2ccc(Cl)cc2Br)cc1`, which max activation is on record?
Answer: 32.8% (active)

Question: `CC(C)(C)OC(=O)N1CCC(c2c(C(=O)N3CCN(c4cccc(Cl)c4)CC3)cnn2-c2cccc(Cl)c2)CC1` was tested. Which max activation did it give?
Answer: -9.63%

Question: How did the max activation turn out when `CO/N=C(/C(=O)N[C@@H]1C(=O)N2C(C(=O)O)=C(Cn3nnc(C)n3)CS[C@H]12)c1csc(N)n1` was run?
Answer: -4.25%

Question: `COc1ccc(C2(C#N)CCC(C(=O)O)CC2)cc1OC1CCCC1` (centres undefined) was tested. Which max activation did it give?
Answer: -0.732%

Question: How did the max activation turn out when `CCCOc1ccc(NC(=O)CC2C(=O)N(c3ccccc3)C(=O)N2Cc2ccco2)cc1` (centres undefined) was run?
Answer: 8.76%

Question: For `Cc1ccc(Cl)cc1N1CCN(C(=O)c2cccn3c(=O)c4cc(Cl)ccc4nc23)CC1`, which max activation is on record?
Answer: 1.63%

Question: For `CCc1ccc(-n2c(SCc3cc(=O)n4cc(Br)ccc4n3)nc3[nH]ncc3c2=O)cc1`, which max activation is on record?
Answer: 18.2%

Question: `Cc1cccc(NC(=O)Cn2c(=O)n(CCC(C)C)c(=O)c3cccnc32)c1` was tested. Which max activation did it give?
Answer: -14.3%

Question: For `CC1(C)SC2C(NC(=O)COc3ccccc3)C(=O)N2C1C(=O)O` (centres undefined), which max activation is on record?
Answer: 2.21% and 6.06%

Question: For `CCc1ccc(NC(=O)CN2CCC(C(=O)c3ccc(OC)cc3)CC2)cc1`, which max activation is on record?
Answer: -15.3%

Question: `C=CCSC1=C(C#N)C(c2cc(Br)c(O)c(OC)c2)CC(=O)N1` (centres undefined) was tested. Which max activation did it give?
Answer: 9.82%

Question: For `O=C1CSc2ccc(S(=O)(=O)NCc3ccccc3)cc2N1`, which max activation is on record?
Answer: -4.53%

Question: With `CCOC(=O)c1c(NC(=O)c2cc(-c3ccc(Cl)cc3)on2)sc2c1CCCC2` as the compound, how does the max activation read?
Answer: -8.12%

Question: For `O=C(COC(=O)c1cc(=O)[nH]c2ccccc12)NCc1cccc(Cl)c1`, which max activation is on record?
Answer: 3.7%
